Sampled rows, rich in hits. Any-hit rate of the full collection: about 1.5%.
CCHFV vOTU inh: blocks the CCHF virus ovarian tumor domain protease; actives 0.55% (n = 370,000); inhibition, % at 11.5 µM; CCHFV vOTU protease, Pep-AMC fluorescence; in the data active = inhibition above about 30%; also: 0% = vehicle wells with enzyme and 100% = no enzyme wells
RecA splice inh: blocks M. tuberculosis RecA intein splicing. actives 0.75% (n = 290,000). cell-free RecA intein splicing, fluorescence. P9WHJ3. inhibition, % (test concentration not listed); in the data active = inhibition above about 30%;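 also: 0% = vehicle wells and 100% = reference inhibitor control wells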
Target sequence (P9WHJ3 whole entry, looked up, canonical isoform): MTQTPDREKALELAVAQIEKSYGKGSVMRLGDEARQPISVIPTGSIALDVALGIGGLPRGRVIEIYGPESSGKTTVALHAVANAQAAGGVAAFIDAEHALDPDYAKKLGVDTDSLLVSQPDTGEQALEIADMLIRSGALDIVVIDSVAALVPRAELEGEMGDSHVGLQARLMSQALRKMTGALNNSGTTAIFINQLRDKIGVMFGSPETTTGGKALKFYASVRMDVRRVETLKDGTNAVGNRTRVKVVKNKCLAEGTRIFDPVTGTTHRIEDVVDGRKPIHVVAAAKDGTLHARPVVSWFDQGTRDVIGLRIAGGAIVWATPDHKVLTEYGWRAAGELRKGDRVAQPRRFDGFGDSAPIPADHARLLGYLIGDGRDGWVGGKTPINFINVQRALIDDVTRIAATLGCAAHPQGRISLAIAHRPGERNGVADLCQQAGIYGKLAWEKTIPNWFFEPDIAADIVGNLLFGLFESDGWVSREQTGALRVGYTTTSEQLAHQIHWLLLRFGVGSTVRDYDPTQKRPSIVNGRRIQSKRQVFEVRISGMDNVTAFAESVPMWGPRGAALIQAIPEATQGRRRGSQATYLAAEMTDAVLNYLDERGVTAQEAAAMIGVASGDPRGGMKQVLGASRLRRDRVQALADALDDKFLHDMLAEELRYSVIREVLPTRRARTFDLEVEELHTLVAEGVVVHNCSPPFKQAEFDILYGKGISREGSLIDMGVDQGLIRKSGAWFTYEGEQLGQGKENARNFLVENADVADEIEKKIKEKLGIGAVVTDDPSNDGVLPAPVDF
SARS 3CLpro inh: SARS-CoV 3CLpro protease inhibition. recombinant SARS-CoV 3CLpro, quenched FRET peptide cleavage. inhibition, % at 6 µM. actives 0.14% (n = 290,000); in the data active = inhibition above about 12%
VHR inh abs: DUSP3 (human) phosphatase inhibition. P51452. recombinant VHR phosphatase, pNPP absorbance. inhibition, % at 13.3 µM. actives 0.52% (n = 290,000); in the data active = inhibition above about 50%
GFP chromophore: counter-screen GFP chromophore formation inhibition | shares compounds with RecA splice inh | cell-free GFP chromophore formation, fluorescence | EC50, µM | actives 83% (n = 2,100) | AID 434968; call rule not given here
Starred values were filed as active, the others as inactive; · = not tested or not shown.

SMILES	CCHFV vOTU inh	RecA splice inh	SARS 3CLpro inh	VHR inh abs	GFP chromophore
CCSc1c([N+](=O)[O-])c(=O)n(-c2ccccc2)c2ccccc12	-11	40*	·	·	>38
Cc1ccc(SCC(=O)N2CCN(c3ccccn3)CC2)cc1	2	3	2	13	·
CCOC(=O)C(=CNc1cc(C)nn1C(C)(C)C)C(=O)OCC	7	1	-2	11	·
Cn1c(=O)c2[nH]c(CCC3CCCC3)nc2n(C)c1=O	-8	·	·	·	·
Cc1cc(C)cc(OCC(=O)N2N=C(c3cccnc3)CC2(O)C(F)(F)F)c1 (stereo not given)	-15	0	4	32	·
N#Cc1cc(-c2ccccc2)nc(Oc2ccccc2)n1	14	60*	2	-30	33*
CC(=O)Oc1ccc2c(=O)oc(-c3ccccc3C)nc2c1	8	33*	3	11	>38
COc1cc(C(=O)c2cc3c(cc2C)OCO3)cc(OC)c1OC	3	·	·	·	·
CN(Cc1ccco1)C(=O)C1CCCN(c2ncnc3c2nc2n3CCCCC2)C1 (stereo not given)	5	-6	-1	27	·
Cc1ccc2c(c1)-c1c(ssc1=S)C(C)(C)N2C(=O)CSc1nncn1C	-2	47*	0	18	13*
NCCc1ccn[nH]1	-4	·	·	·	·
Nc1nnc(-c2ccco2)s1	3	-6	0	-16	·
O=C(Oc1cc(Cl)ccc1Cl)c1ccc(N2CCOCC2)c([N+](=O)[O-])c1	2	7	7	-4	·
CC1=NN(c2ccccc2)C(=O)/C1=C/c1cn(C)c2ccccc12	3	37*	0	12	>38
COc1cc([N+](=O)[O-])cc(/C=N/NC(=O)C(C)Nc2cccc3ccccc23)c1O (stereo not given)	5	7	-12	17	·
CN1CCN(C2=C(Cl)C(=O)C(c3cnc(N4CCCCC4)s3)=C(Cl)C2=O)CC1	·	83*	-7	18	3.7*
Cc1ccc(S(=O)(=O)n2cnc3cc([N+](=O)[O-])ccc32)cc1C	6	0	3	39	·
COc1ccccc1N1CCN(C(=O)/C=C/c2cccs2)CC1	-17	1	6	-4	·
CCc1nnc(NC(=O)c2nc(S(=O)(=O)Cc3ccccc3)ncc2Cl)s1	2	66*	0	-12	37*
CSCCC(NC=O)C(=O)NC(C)C(=O)O (stereo not given)	-1	·	·	·	·
Cc1ccc(OC2CCN(C(=O)[C@H]3O[C@@H](n4ccc(=O)[nH]c4=O)[C@H](O)[C@@H]3O)CC2)cc1	12	·	·	·	·
CC(=O)c1c(C)nc(-c2ccc(Cl)cc2)nc1N=CN(C)C	1	-4	-3	-2	>38
O=C(c1ccc(Cl)cc1)c1c[nH]c(C(=O)C(Cl)(Cl)Cl)c1	20	80*	12	16	3.9*
CC(=O)OCCN(C)c1cc(SC(C)C)c2nonc2c1[N+](=O)[O-]	4	34*	3	8	>38
O=C(C(=O)N1CCC(CNS(=O)(=O)c2cc(C(F)(F)F)cc(C(F)(F)F)c2)CC1)c1cc2ccccc2o1	2	·	·	·	·
SMILES	CCHFV vOTU inh	RecA splice inh	SARS 3CLpro inh	VHR inh abs	GFP chromophore
Cc1[nH]nc2c1C1(CCC3(CC1)OCCO3)C(C#N)=C(N)O2	-14	74*	-3	-5	>38
Cc1[nH]c2ccccc2c1CCNC(=O)c1ccc2c(c1[N+](=O)[O-])C(=O)c1ccccc1C2=O	12	84*	-7	20	31*
COc1cc(C2(c3ccc(O)c(OC)c3)C(=O)N(C)c3ccc(Br)cc32)ccc1O	-6	·	·	·	·
CCCCCCNC(=O)O[C@H]1Cn2c(=O)n(CCCCCC)c(=O)n2[C@@H]2CN(S(=O)(=O)c3ccc(C)cc3)C[C@]12O	28	·	·	·	·
Nc1nnc(SCC(=O)Nc2cccc3ccccc23)s1	11	8	0	31	·
Cc1cccc2sc(=S)[nH]c12	4	·	·	·	·
O=C(CCl)c1ccc(Cc2ncc(C(F)(F)F)cc2Cl)s1	23	79*	-1	6	3.4*
Cc1ccc(NC(=O)C(CC(C)C)NC(N)=O)cc1 (stereo not given)	-2	33*	0	-8	>38
COc1cccc(/C=C2\SC(=S)N(CCCC(=O)N3CCCC3)C2=O)c1	12	33*	-1	4	>38
CC1=C(C)CC2(SC1)C(=O)N(c1ccccc1)N=C2N (stereo not given)	-13	76*	2	37	4.1*
Cc1ccc(OC(=O)c2ccc([N+](=O)[O-])cc2Cl)cn1	-8	32*	-2	·	33*
O=C(c1ccccc1)n1c(=O)cc[nH]c1=O	15	-1	·	·	·
CCOC(=O)Nc1ccc2c(c1)N(CCCN(C)C)c1ccccc1CC2	0	-2	-4	-7	·
Cc1ccc(NC(=O)CSCC(=O)N2CCCc3ccccc32)cc1	0	3	·	·	·
CN(Cc1cccc(F)c1)C(=O)c1ccc(S(=O)(=O)N2CCOCC2)cc1	2	·	·	·	·
O=C1c2ccccc2C(=O)c2c1oc(C(F)(F)F)c2C(=O)c1ccccc1	25	39*	7	7	>38
COc1ccc(-c2csc(NC(=O)[C@H](C)N3C(=O)C4CC=CCC4C3=O)n2)cc1OC (stereo not given in full)	6	·	·	·	·
Cc1[nH]nc2c1C(c1ccc3c(c1)OCO3)C(C#N)=C(N)O2 (stereo not given)	-10	67*	3	-1	39*
CC(CCc1ccccc1)NC(=O)COC(=O)c1ccc(S(C)(=O)=O)c([N+](=O)[O-])c1 (stereo not given)	8	55*	0	19	32*
O=C(C1CCCCC1)N1C[C@H](n2cc(-c3ccc(F)cc3)nn2)[C@@H](O)C[C@@H]1c1ccc(Cl)cc1	4	·	·	·	·
C=CCN(CC#Cc1cccnc1)Cc1ccc(OC)cc1OC	4	·	·	·	·
O=C(CN(C(=O)C1CSC(=O)C1)c1cccc(F)c1)NCc1ccc2c(c1)OCO2 (stereo not given)	-7	13	2	39	·
C=CCN1C(=O)c2n[nH]c(C(C)C)c2C1c1ccc2c(c1)OCO2 (stereo not given)	-7	·	·	·	·
COc1ccc(-c2cc(C(F)(F)F)nc(S(=O)(=O)CCCC(=O)Nc3cccc(O)c3)n2)cc1OC	-10	62*	-4	30	19*
N#CC(c1ccccc1)c1cnccn1 (stereo not given)	-10	33*	·	·	>38
CCOC(=O)/C=c1\s/c(=C(\C#N)C(=O)NC)n(-c2ccccc2)c1=O	10	-1	-4	34	·
N=c1c2c(-c3ccccc3)c(-c3ccccc3)n(Cc3ccco3)c2ncn1Cc1ccco1	-2	47*	7	4	14*
CS(=O)(=O)c1nc([N+](=O)[O-])nn1CCCc1ccccc1	·	51*	·	·	26*

Bioassay records: PubChem, several laboratories
